LAP4 TOR yeast = alters LAP4-GFP fluorescence in TOR pathway yeast screen; S. cerevisiae LAP4-GFP multiplex, flow cytometry GFP, 3 h; median GFP as percent of DMSO wells; GFP response vs DMSO, % at 10 µM; hit rate 0.34% among 320,000; AID 2023;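 active = GFP response vs DMSO above a set limit, about the screen mean plus 3 SD, cut at about 150% in these data; inconclusive = under 70 cell events counted for the yeast strain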
AGP1 TOR yeast = modulators of TOR pathway AGP1-GFP in S. cerevisiae; S. cerevisiae AGP1-GFP multiplex flow cytometry, 3 h; GFP as percent of DMSO wells; GFP response vs DMSO, % at 10 µM; hit rate 0.02% among 320,000; AID 2066;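 active = GFP response relative to DMSO above a set limit, near screen average plus 3 SD, cut at about 150% in these data; inconclusive = fewer than 70 cells counted for the yeast strain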;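 also: median GFP channel fluorescence of the gated AGP1 strain per well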
RPL19A-GFP yeast = modulators of TOR pathway RPL19A-GFP in S. cerevisiae; S. cerevisiae RPL19A-GFP strain, flow cytometry, 3 h; stronger effect = lower value; percent response vs DMSO, % at 10 µM; hit rate 0.3% among 330,000; AID 2025;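 active = percent response vs DMSO below 50%; inconclusive = fewer than 70 events counted for the yeast strain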;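 also: median channel GFP fluorescence of the barcoded RPL19A-GFP strain; ratio of sample median GFP to plate DMSO average so 100% = DMSO; lower means less RPL19A-GFP as with rapamycin TOR inhibition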
CIT2 TOR yeast = yeast TOR pathway CIT2-GFP modulation; S. cerevisiae CIT2-GFP strain, flow cytometry, 3 h; 100 means same as DMSO wells; AID 2029; GFP response vs DMSO, % at 10 µM; hit rate 0.065% among 320,000;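 active = GFP response relative to DMSO above a set limit, near the screen mean plus 3 SD, cut at about 150% in these data; inconclusive = Fewer than 70 cells measured for a yeast strain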;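 also: ratio of well median GFP fluorescence to mean of DMSO wells on the plate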
MEP2-GFP yeast = modulators of TOR pathway MEP2-GFP in S. cerevisiae; S. cerevisiae MEP2-GFP strain, flow cytometry GFP, 3 h; 100% = DMSO control level; GFP response vs DMSO, % at 10 µM; hit rate 0.51% among 330,000;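 active = GFP response versus DMSO above a set limit, roughly screen mean plus 3 SD, cut at about 180% in these data; inconclusive = fewer than 70 cells counted for a yeast strain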;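 also: median GFP fluorescence of the barcode-gated MEP2-GFP cells per well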
LAP4 cherry2 = yeast LAP4-GFP modulation, second cherry pick. shares compounds with LAP4 TOR yeast. S. cerevisiae LAP4-GFP strain, flow cytometry GFP, 3 h. GFP response vs DMSO, % at 10 µM. hit rate 20% among 590;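 active = GFP signal as percent of the solvent control above about 150%, meaning raised reporter expression, limit read from the data; inconclusive = fewer than 70 cells counted in the well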;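 also: ratio of well median GFP fluorescence to plate DMSO mean so 100% = DMSO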
MEP2-GFP pick2 = yeast MEP2-GFP modulation, second cherry pick; shares compounds with LAP4 TOR yeast; S. cerevisiae MEP2-GFP strain, flow cytometry GFP, 3 h; GFP response vs DMSO, % at 10 µM; hit rate 10% among 590; AID 2622;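 active = GFP signal above 150% of the solvent control wells, that is a rise of more than half; inconclusive = fewer than 70 yeast cells counted in the well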;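 also: median channel GFP fluorescence of all gated yeast cells per well; ratio of median GFP to plate DMSO average so 100% = DMSO level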
RPL19A GFP CP2 = reconfirmed modulator of RPL19A-GFP TOR reporter in yeast; shares compounds with LAP4 TOR yeast; S. cerevisiae RPL19A-GFP strain, flow cytometry GFP, 3 h; stronger effect = lower value; 100% means same as DMSO wells; GFP response vs DMSO, % at 10 µM; hit rate 3% among 590;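 active = under 65% GFP response relative to DMSO; inconclusive = yeast strain with under 70 measured events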;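 also: median GFP channel fluorescence per well over the all cells gate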
CIT2 GFP CP2 = reconfirmed modulator of CIT2-GFP TOR reporter in yeast; shares compounds with LAP4 TOR yeast; S. cerevisiae CIT2-GFP strain, flow cytometry GFP, 3 h; DMSO control wells read 100%; GFP response vs DMSO, % at 10 µM; hit rate 8% among 590; AID 2624;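 active = GFP response vs DMSO above about 150%, limit read from the data; inconclusive = fewer than 70 events counted for a yeast strain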;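 also: median green fluorescence per well over all gated yeast cells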
AGP1 GFP CP2 = yeast AGP1-GFP TOR reporter modulation, second cherry pick. percent response vs DMSO, % at 10 µM. AID 2643. S. cerevisiae AGP1-GFP strain, flow cytometry GFP, 3 h. 590 tested, under 10 active. shares compounds with LAP4 TOR yeast;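 active = over 150 percent of DMSO response; inconclusive = yeast strain measured with under 70 events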;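 also: median GFP channel fluorescence over all cells without mother daughter split; sample median GFP divided by mean DMSO control so 100% equals DMSO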
s288c autofluor = yeast s288c autofluorescence artifact, counter-screen; AID 2757; S. cerevisiae s288c, 520 nm autofluorescence, flow cytometry, 3 h; stronger effect = higher value; zero means same as solvent-only cells; 610 tested, under 10 active; fluorescence change (kMESF span) at 33 µM; shares compounds with LAP4 TOR yeast;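 active = fluorescence span over the dose series, or activity score, above about 33, limit read from the data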
s288c autofl DR = yeast s288c autofluorescence artifact in dose response | fluorescence change (span) at 33 µM | AID 488829 | S. cerevisiae s288c parental, compound autofluorescence, flow cytometry, 3 h | shares compounds with LAP4 TOR yeast | 110 tested, under 10 active;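 active = fluorescence change span, or the activity score built from it, above 25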
TORC1 bypass = compounds blocking wildtype yeast growth but not TORC1 bypass cells. shares compounds with LAP4 TOR yeast. S. cerevisiae BY4741 spot growth rating, 48-72 h; stronger effect = lower value. growth rating (0-3) at 30 µM. 120 tested, under 10 active. AID 504456;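 active = growth rating at most 1 for wild type yeast while the TORC1 bypass strain still grows fully, rated 3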
* = called active by the depositor; ? = inconclusive; / = not tested or not shown; + = active, no number; [ ] = dose if it differs, or a comment. Shown are actives, neighbours in structure and some others; about 0.92% of the full set was active somewhere.

SMILES | LAP4 TOR yeast | AGP1 TOR yeast | RPL19A-GFP yeast | CIT2 TOR yeast | MEP2-GFP yeast | others
C/C(=N\N=C1\NC(=O)C(CC(=O)Nc2ccccc2F)S1)C1CCCCC1 (stereo not given) | 95 | 100 | 103 | 103 | 113
Cc1cc(C)cc(-n2ncc3c2CCCC3NC(=O)CCN2CCCC2=O)c1 (stereo not given) | 94 | 94 | 95 | 93 | 93
COc1cc(SSc2cc(OC)cc([N+](=O)[O-])c2N)c(N)c([N+](=O)[O-])c1 | 236* | 88 | 58 | 108 | 83 | s288c autofluor=1
C=CCOc1cccc(C(=O)/C=C2/C(=O)Nc3ccccc32)c1 | 127 | 105 | 93 | 105 | 118 | s288c autofluor=0
Oc1c(CN2CCCCC2)cc(Br)c2cccnc12 | 227* | 107 | 91 | 112 | 119 | s288c autofluor=1.1
O=C1c2ccc([N+](=O)[O-])cc2C(=O)N1c1ccc(Cl)cn1 | 107 | 98 | 95 | 98 | 89
O=C(NC(=S)NNC(=O)c1cnccn1)c1ccc(Cl)cc1 | 181* | 109 | 112 | 102 | 117 | s288c autofluor=2
Cc1ccc(C(=O)O)cc1N1C(=O)c2cccc3c([N+](=O)[O-])ccc(c23)C1=O | 108 | 92 | 109 | 141 | 157
COCCNC(=O)c1c(N)n(-c2ccccc2)c2nc3ccccc3nc12 | 107 | 96 | 101 | 92 | 104
CCN(CC)C(=O)Oc1ccnc2cc(Cl)ccc12 | 109 | 124 | 97 | 96 | 123 | LAP4 cherry2=100;MEP2-GFP pick2=198*;RPL19A GFP CP2=105;CIT2 GFP CP2=90;AGP1 GFP CP2=148;s288c autofluor=0.1;s288c autofl DR=0.08;TORC1 bypass=3
Cc1sc(/C=C2\C(=O)ON=C2c2ccccc2)cc1Br | 91 | 91 | 103 | 98 | 103 | LAP4 cherry2=99;MEP2-GFP pick2=102;RPL19A GFP CP2=98;CIT2 GFP CP2=106;AGP1 GFP CP2=99;s288c autofluor=0
COc1ccc(N/N=C(\C#N)C(N)=O)cc1 | 165* | 110 | 92 | 147 | 123 | s288c autofluor=7.8
COc1ccc([N+](=O)[O-])c(S(=O)(=O)c2ccccc2)n1 | 218* | 108 | 73 | 84 | 85 | s288c autofluor=0.81;s288c autofl DR=0.21;TORC1 bypass=3
Cn1ncc(S(=O)(=O)Cc2ccccc2)c(Cl)c1=O | 161* | 101 | 100 | 93 | 94 | s288c autofluor=0.2;s288c autofl DR=0.84;TORC1 bypass=3
CCCCCN(C(=O)CCC(=O)OCCOc1ccccc1Cl)c1c(N)n(CCCC)c(=O)[nH]c1=O | 112 | 110 | 100 | 92 | 93
CCCCNc1c2c3c(cccc3n(C)c1=O)C(=O)c1ccccc1-2 | 171* | 102 | 89 | 100 | 112 | LAP4 cherry2=322*;MEP2-GFP pick2=94;RPL19A GFP CP2=123;CIT2 GFP CP2=124;AGP1 GFP CP2=97;s288c autofluor=0.2
CC(C)N(C(=O)COC(=O)[C@@H]1CC(O)CN1S(=O)(=O)c1ccc(C(C)(C)C)cc1)C(C)C (stereo not given in full) | 92 | 100 | 102 | 100 | 99
COCCNc1nc(C)cc(-c2cc(C(=O)NCc3ccccc3)on2)n1 | 230* | 120 | 70 | 118 | 356* | LAP4 cherry2=101;MEP2-GFP pick2=102;RPL19A GFP CP2=99;CIT2 GFP CP2=101;AGP1 GFP CP2=98
O=C(Nc1nnc(-c2ccc(F)cc2)o1)c1cc(Cl)sc1Cl | 164* | 115 | 98 | 102 | 118 | LAP4 cherry2=167*;MEP2-GFP pick2=121;RPL19A GFP CP2=112;CIT2 GFP CP2=139;AGP1 GFP CP2=104;s288c autofluor=0.7
Cc1cc(C)cc(OCC(=O)OCC(=O)NC2CC2)c1 | 183* | 112 | 84 | 80 | 100 | LAP4 cherry2=97;MEP2-GFP pick2=102;RPL19A GFP CP2=101;CIT2 GFP CP2=98;AGP1 GFP CP2=102
Cc1cc(Br)c2c(c1)/C(=C/C(=O)c1cccs1)C(=O)N2 | 112 | 87 | 82 | / | 90 | s288c autofluor=-0.2
COc1cc(C=C2C(=O)c3ccccc3C2=O)cc(OC)c1 | 120 | 91 | 93 | 89 | 91 | LAP4 cherry2=99;MEP2-GFP pick2=96;RPL19A GFP CP2=98;CIT2 GFP CP2=106;AGP1 GFP CP2=101;s288c autofluor=0
COc1ccc(/C=C/C(=O)c2ccccc2)cc1Cn1nnc2ccccc21 | 109 | 96 | 105 | 89 | 105
Nc1ccccc1C#Cc1ccc([N+](=O)[O-])cc1 | 118 | 96 | 91 | 87 | 95
CC1(C)Cc2c(cnn2-c2cccc(F)c2)C(NC(=O)C2CCOCC2)C1 (stereo not given) | 92 | 97 | 97 | 96 | 89
SMILES | LAP4 TOR yeast | AGP1 TOR yeast | RPL19A-GFP yeast | CIT2 TOR yeast | MEP2-GFP yeast | others
COc1ccc2c(C(F)(F)F)cc(=O)oc2c1C | 94 | 96 | 95 | 98 | 107
CC(Oc1ccc2c(-c3ccccc3)cc(=O)oc2c1)C(=O)NCCCn1ccnc1 (stereo not given) | 105 | 100 | 98 | 98 | 104
CCOC(=O)/C(C#N)=N/Nc1ccccc1C(=O)O | 101 | 106 | 109 | 105 | 108
O=C(NOC(=O)c1ccccc1)c1ccccc1 | 164* | 65 | 93 | 79 | 102 | s288c autofluor=2.3
Cc1cccc(C(=O)NCC(=O)N2CCC2)c1 | + | 447* | 403 | + | + | LAP4 cherry2=100;MEP2-GFP pick2=100;RPL19A GFP CP2=99;CIT2 GFP CP2=104;AGP1 GFP CP2=99
COc1ccc([C@@H]2CC=C(C(=O)O)CN2S(=O)(=O)c2ccc(Cl)cc2)cc1 | 131 | 85 | 96 | 110 | 83
COc1ccc2[nH]c3c(c2c1)CCNC3c1ccc([N+](=O)[O-])o1 (stereo not given) | 314* | 132 | 135 | 266* | 498* | LAP4 cherry2=317*;MEP2-GFP pick2=564*;RPL19A GFP CP2=145;CIT2 GFP CP2=414*;AGP1 GFP CP2=134
Cc1ccc(S(=O)(=O)N2CCCC2C(=O)NCc2ccncc2)cc1 (stereo not given) | 100 | 110 | 98 | 161* | 112 | LAP4 cherry2=102;MEP2-GFP pick2=113;RPL19A GFP CP2=100;CIT2 GFP CP2=107;AGP1 GFP CP2=100;s288c autofluor=0
Cc1ccc(N=Nc2ccc(O)c3ncccc23)cc1 | 157* | 87 | 92 | 79 | 99 | LAP4 cherry2=188*;MEP2-GFP pick2=122;RPL19A GFP CP2=103;CIT2 GFP CP2=150*;AGP1 GFP CP2=100;s288c autofluor=0.2
O=C1ON=C(c2ccccc2)/C1=C/c1ccco1 | 169* | 80 | 91 | 73 | 98 | s288c autofluor=1.9;s288c autofl DR=0.73;TORC1 bypass=3

Screening data deposited in PubChem by NMMLSC.
